Source: PubChem BioAssay (several laboratories)
Arbovirus anti = antivirals against arbovirus infection, primary screen, cell-based, full library, 10K replicate subset; arbovirus infection cell-based antiviral screen; inhibition, % at 10 µM; hit rate 0.37% among 200,000; in the data active = inhibition above about 30%
WT yeast gro inh = growth inhibition of WT strain, primary screen, mitochondrial fusion inhibitor project, WT and mutant strains, chemical genetic. mitochondrial fusion phenotypic screen. inhibition, % at 10 µM. hit rate 2.1% among 190,000. AID 1362, 2008; in the data active = inhibition above about 58%; tested in S. cerevisiae
PERK inhibitor = block of dimerizer-induced PERK translation repression, primary screen, PERK inhibitor project, CHO PERK-DD cells, SEAP luminescence, HTS; CHO PERK-DD fusion, SEAP luminescence translation reporter; inhibition, % at 5.6 µM; hit rate 0.17% among 220,000; AID 1416, 2008;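 active = inhibition above the mean inhibition of all tested compounds plus 3 SD, set separately per screening campaign, cut at about 2.9% in these data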;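 also: PERK kinase domain activated by AP20187 dimerizer at 100 nM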
ROMK primary = ROMK potassium channel modulators, primary screen, cell-based, thallium flux, MLSMR library; ATP-sensitive inward rectifier potassium channel 1 (Homo sapiens), P48048; Tet-inducible ROMK, thallium flux fluorescence; actives lie on both sides; B-score at 10 µM; hit rate 2% among 130,000;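 active = signal ratio slope over the read window, or its plate-corrected B-score, at least 3 SD from the plate mean, either direction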;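 also: B-score of the F/F0 ratio slope over 7 to 12 s after thallium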
Target sequence (P48048 whole entry, looked up): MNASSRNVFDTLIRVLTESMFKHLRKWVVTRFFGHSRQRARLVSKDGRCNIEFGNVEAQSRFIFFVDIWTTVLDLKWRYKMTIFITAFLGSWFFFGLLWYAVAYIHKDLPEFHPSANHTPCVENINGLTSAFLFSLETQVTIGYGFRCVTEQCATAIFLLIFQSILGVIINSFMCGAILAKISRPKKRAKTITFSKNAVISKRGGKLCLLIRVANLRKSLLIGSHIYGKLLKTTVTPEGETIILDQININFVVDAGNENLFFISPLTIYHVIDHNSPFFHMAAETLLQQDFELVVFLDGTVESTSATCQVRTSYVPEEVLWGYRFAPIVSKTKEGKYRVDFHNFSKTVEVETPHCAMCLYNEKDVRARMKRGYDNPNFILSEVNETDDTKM
Large screens that a line does not name were inactive; ! = a repeat was not active. Compounds with a hit are over-represented: about 3.3% of the library has one in this group of screens.

O=C(NNc1ccccc1)/C(=C\c1cccnc1)NC(=O)c1ccccc1	none (no result: Arbovirus anti, WT yeast gro inh, ROMK primary)
COc1ccc(NC(=S)NC2CCCCCC2)c(OC)c1	WT yeast gro inh 64 (no result: ROMK primary)
COCC(=O)Nc1nnc(-c2ccc(C(C)(C)C)cc2)s1	WT yeast gro inh 70
CCOC(=O)Cn1c(=O)oc2cc(S(=O)(=O)N(C)c3cccc(C)c3)ccc21	none (no result: Arbovirus anti, WT yeast gro inh)
CC(=O)Cc1nsc(NC(=O)c2ccc(-c3ccc(Cl)cc3Cl)o2)n1	none (no result: ROMK primary)
CC(C)CC(=O)Nc1ccc2ccccc2c1	PERK inhibitor 3.2!
Cc1cc(NC(=O)COC(=O)C(Nc2ccc(C(F)(F)F)cc2Cl)C(C)C)no1 (centres undefined)	WT yeast gro inh 79.1 (no result: ROMK primary)
CCOC(=O)c1c(NC(NC(=O)C(C)C)C(Cl)(Cl)Cl)sc2c1CCC2 (centres undefined)	WT yeast gro inh 66
Fc1ccc(C(c2ccc(F)cc2)N2CCN(C/C=C/c3ccccc3)CC2)cc1	WT yeast gro inh 82 (no result: ROMK primary)
S=C(Nc1ccc(Oc2ccccc2)cc1)NC1CCCC1	WT yeast gro inh 62
O=S(=O)(Nc1cccc2ncccc12)c1cccs1	WT yeast gro inh 59.2 (no result: ROMK primary)
O=C(CN1C(=O)COc2ccccc21)N(Cc1cccnc1)Cc1cccc(F)c1	WT yeast gro inh 77 (no result: ROMK primary)
O=C(NCC(c1cccnc1)N1CCOCC1)c1ccco1 (centres undefined)	WT yeast gro inh 71
Nc1nc(CSc2ccc(Cl)cc2)nc(N2CCCCC2)n1	WT yeast gro inh 74
O=C(CSc1ccccc1)Nc1ccc(S(=O)(=O)Nc2ncccn2)cc1	none
Cc1cc(C)c(S(=O)(=O)N2CCC(C(=O)NCc3ccc(Cl)cc3Cl)CC2)c(C)c1	WT yeast gro inh 75
CN(c1ccccc1)S(=O)(=O)c1cc(C(=O)N2CCN(c3ccccn3)CC2)ccc1Cl	none
CCc1ccc(C2C(C#N)=C(N)SC(N)=C2C#N)cc1	ROMK primary -4.2
C#CC1CCCCC1NC(=O)Nc1cnccc1C(F)(F)F (centres undefined)	none (no result: Arbovirus anti, WT yeast gro inh, ROMK primary)
O=S(=O)(Cc1ccccc1)NCC1CCCO1 (centres undefined)	none (no result: ROMK primary)
CCOC(=O)C(=NC1CCS(=O)(=O)C1)NNc1ccc(Br)cc1 (centres undefined)	WT yeast gro inh 59
O=C1Nc2ccc(F)cc2C12Nc1ccccc1-c1nnc(SCc3ccccc3F)nc1O2 (centres undefined)	none
CC(=O)Nc1nc2cc3c(cc2s1)OCO3	none (no result: ROMK primary)
CN(CC(=O)Nc1ccccc1-c1ccccc1)Cc1ccccc1Cl	WT yeast gro inh 70
O=C(NCC(c1cccnc1)N1CCN(c2ccc(F)cc2)CC1)c1ccco1 (centres undefined)	none (no result: ROMK primary)
COc1ccccc1C(=O)NN=C1CCN(Cc2ccccc2)CC1	none
Cc1cc([N+](=O)[O-])ccc1NC(=O)c1cncc(Br)c1	none
COc1cc(C(=O)NC(=S)Nc2ccc(N3CCCC3)cc2)cc(OC)c1OC	none (no result: ROMK primary)
N#C/C(=N\Nc1cccc(Cl)c1)C(=O)c1ccccc1	WT yeast gro inh 72
O=C(Nc1ccc(Cl)c(Cl)c1)OCc1cccnc1	WT yeast gro inh 79
CC(C)Oc1ccc(N2CC(C(=O)OCC(=O)NCc3ccccc3)CC2=O)cc1 (centres undefined)	none
COc1ccc(Nc2nc(NC(C)(C)C)nc(N3CCOCC3)n2)c(OC)c1	none
CC(CNC(=O)COc1ccccc1)OC(=O)Nc1ccc(Cl)c(Cl)c1 (centres undefined)	WT yeast gro inh 82 (no result: ROMK primary)
COc1ccc(-c2nc3ccccc3n2Cc2ccccc2)cc1	none
CCOc1cc2c(cc1OCC)C(c1ccccc1OC)OC(=O)C2 (centres undefined)	none
CC(=O)Nc1ccc(S(=O)(=O)NCC(=O)NC(C)c2ccc(S(N)(=O)=O)cc2)cc1 (centres undefined)	none (no result: Arbovirus anti, WT yeast gro inh, ROMK primary)
O=C(COC(=O)CC1c2ccccc2CCN1S(=O)(=O)c1ccc(F)cc1)Nc1ccccc1 (centres undefined)	none
COC(=O)C1CCCN1C(=O)C1CCCN1C(=O)CNC(=O)OCc1ccccc1 (centres undefined)	none
COc1ccc(-c2nnc(SCc3nnc(-c4ccccc4)o3)n2-c2ccccc2)cc1	none (no result: ROMK primary)
COc1ccc2[nH]c(=O)c(CN(CCCN(C)C)C(=O)Nc3ccc(F)cc3)cc2c1	Arbovirus anti 30.3 (no result: ROMK primary)
Cc1ccc(C(=O)Nc2sc3c(c2C(=O)O)CCCCC3)o1	Arbovirus anti 47
CCOC(=O)/C(=N\Nc1ccc(OC)cc1)c1csc(Nc2ccccc2)n1	none (no result: ROMK primary)
CSc1nc(N2CCN(c3ccccc3Cl)CC2)c2ccccc2n1	WT yeast gro inh 63
Cc1cccc(C)c1-n1cccc1/C=C1/C(=N)N2C(=NC1=O)SN=C2S(C)(=O)=O	Arbovirus anti 59
COc1ccc(-c2noc(-c3ccccc3-c3ccccc3)n2)cc1OC	Arbovirus anti 31, WT yeast gro inh 75 (no result: ROMK primary)
CC1C2=C(CCCC2=O)N(c2cccc3ccccc23)C2=C1C(=O)CCC2	none (no result: Arbovirus anti, WT yeast gro inh)
CC(=O)C1C(c2ccc(Br)cc2)C2C(C)=NN=C2CC1(C)O (centres undefined)	none (no result: ROMK primary)
CCC(CC)c1nnc(NC(=O)c2ccc3ccccc3n2)s1	WT yeast gro inh 61 (no result: ROMK primary)
Clc1cccc(-c2nnc(-c3ccccc3)o2)c1	none (no result: ROMK primary)
CCc1ccc(C2=CC(c3cc(Br)ccc3F)n3ncnc3N2)cc1 (centres undefined)	Arbovirus anti 62, WT yeast gro inh 65 (no result: ROMK primary)
NC(=S)N/N=C/c1ccc(-c2cc(Cl)ccc2Cl)o1	WT yeast gro inh 72
COc1cccc(N/C(C)=C/C(=O)c2ccc(Br)cc2)c1	WT yeast gro inh 65.0
COc1ccccc1-c1cc(C(F)(F)F)nc(N2CCCC2)n1	none
CN(C)C1(CNC(=S)Nc2ccccc2C(F)(F)F)CCCCC1	none
CC1C/C(=C/c2cccn2C)C(=O)/C(=C/c2cccn2C)C1 (centres undefined)	none (no result: ROMK primary)
CC(C)(C)CC(C)(C)NC(=O)CSCC(=O)Nc1ccc2ccccc2c1	WT yeast gro inh 68.4 (no result: ROMK primary)
COc1ccc(CN(C(=O)CSc2nnc(-c3ccccc3C)o2)c2ccc(F)cc2)cc1	none (no result: ROMK primary)
CC(C)Oc1ccccc1/C=N/Nc1ccccc1[N+](=O)[O-]	none
CCC(C)(C)c1ccc(Oc2cccc(C(=O)O)c2)cc1	none (no result: Arbovirus anti, WT yeast gro inh, ROMK primary)
S=C(Nc1cccc2ccccc12)NC1CCCCC1	WT yeast gro inh 74.7
Cc1ccc(C(=O)Nc2ccc(S(=O)(=O)NCc3ccco3)cc2)cc1	WT yeast gro inh 66
N#CCSc1nc(N)c(C#N)c(C2CCCCC2)c1C#N	Arbovirus anti 34.1 (no result: ROMK primary)
Oc1ccc2ccccc2c1/C=N/c1nc2c(s1)CCCC2	WT yeast gro inh 80
O=C(NNC(=S)NC1CCCCC1)c1sc2ccccc2c1Cl	none
O=C(CN(CC1CCCO1)C(=O)CCC(=O)Nc1ccccn1)NCc1ccccc1 (centres undefined)	none (no result: ROMK primary)
CC1CCCCN1S(=O)(=O)c1ccc(C(=O)Nc2ccccc2-c2nc3ccccc3s2)cc1 (centres undefined)	none
C(=C\c1ccccc1)/CN1CCN(C(c2ccccc2)c2ccccc2)CC1	WT yeast gro inh 70 (no result: ROMK primary)
COc1cc(S(=O)(=O)Nc2cccc(C(=O)O)c2)c(OC)cc1Cl	none
Cc1nc(N2CCN(Cc3ccc4c(c3)OCO4)CC2)c2cc(-c3ccccc3)sc2n1	WT yeast gro inh 70
